High-throughput results as filed in PubChem.
Shiga toxin inh = inhibitors of Shiga toxin in Vero cells; 9.2% of 290,000 active; AID 2315; inhibition, % at 38.7 µM; Vero cells, Shiga toxin protein synthesis inhibition reporter; in the data active = inhibition mostly above about 28%, no sharp cut-off; inactive = mostly below about 43%; also: 0% is about no effect
Pf growth 96h = inhibits malaria parasite growth, 96 h. P. falciparum luciferase reporter growth, 96 h. Potency, µM (titrated, usually from 28.7 µM), for inactives: top-dose activity change, negative = inhibition, hits mostly inhibitors. 6.9% of 320,000 active; active = well fitted inhibition curve with a large enough effect; inconclusive = small, poorly fitted or top-dose-only effect, or another doubt; inactive = no such curve, though single readings can be large or run the other way; also: potency is read from the fitted curve at half-maximal effect; % is scaled to controls: 0 for no effect and ±100 for the full control effect
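Delayed-death screen, second-generation endpoint: infected erythrocytes, 2% hematocrit, 0.05% parasitemia final; 96 hours at 37 C, 5% CO2; luciferase detection reagent; luminescence decrease equals reduced growth.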
NS1 function inh = influenza NS1 inhibition | Potency, µM (top dose mostly 46.1 µM), for inactives: top-dose activity, positive = more growth | 0.4% of 270,000 active; also: potency is read from the fitted curve at half-maximal effect; actives are rising curves; nearly all actives have a fitted effect of over 50% in size
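In this qHTS, NS1 from influenza A is expressed in budding yeast, where it slows growth. Cells are switched from glucose to 2% galactose medium (pH 6.0, -URA), treated with compound, and growth recovery is read at OD600.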
Cycloheximide cs = affects cycloheximide protein synthesis inhibition readout, counter-screen; 12% of 300,000 active; max response, %; AID 2314; cell reporter, cycloheximide protein synthesis inhibition counterscreen; in the data active = max response mostly above about 13%, no sharp cut-off; inactive = mostly below about 14%; also: read at 38.3 µM for the half of the compounds with a filed dose; 0% is about no effect
Pf growth 48h = inhibits P. falciparum growth in the first generation, 48 h | P. falciparum luciferase growth in erythrocytes, 48 h | Potency, µM (top dose mostly 28.7 µM), inactives show at the top dose activity change, negative = inhibition, actives largely listed as inhibitors | 5.9% of 310,000 active; active = well fitted inhibition curve with a large enough effect; inconclusive = small, poorly fitted or top-dose-only effect, or another doubt; inactive = no such curve, though single readings can be large or run the other way; also: potency is read from the fitted curve at half-maximal effect; % is scaled to controls: 0 for no effect and ±100 for the full control effect
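First compound was added to culture medium, then infected red cells at 0.1% parasitemia and 2% hematocrit (final). After incubation at 37 C under 5% CO2, luciferase detection reagent was dispensed and light output recorded.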
SARS PLpro yeast = inhibitors of SARS-CoV papain-like protease in yeast; S. cerevisiae expressing SARS-CoV PLpro, growth rescue; Potency, µM (top dose mostly 32.9 µM), for inactives: at the top dose activity, positive = growth rescue, hits mostly activators; 0.19% of 330,000 active; also: potency is read from the fitted curve at half-maximal effect; 0% is about no effect; nearly all actives have a fitted effect of over 55% in size
An asterisk follows results filed as active; ? = inconclusive; nt = not tested or not shown; + = active, no number; [ ] = remark or other dose. Hits are enriched below; roughly 21% of the tested compounds scored in any of these assays. Unless noted, calls follow the shape of the full dose curve.

SMILES	Shiga toxin inh	Pf growth 96h	NS1 function inh	Cycloheximide cs	Pf growth 48h	SARS PLpro yeast
COc1cc(C2C3=C(CCCC3=O)Nc3ccc4ncccc4c32)ccc1O (stereo not drawn)	31	29%	nt	15*	-12%	0%
Nc1ccc(N(CCO)CCO)cc1	-9	33%	2%	-2	?	0%
CCOP(=O)(c1ccc(N(C)C)cc1)C(O)c1ccccc1 (stereo not drawn)	-12	nt	0%	-4	12µM*	2%
Cc1ccc(NC(=S)NC(NC(=O)c2ccccc2C)C(Cl)(Cl)Cl)c(C)c1 (stereo not drawn)	37	64%	?	-3	?	0%
CC1CCN(S(=O)(=O)c2ccc(C(=O)Nc3ncccc3O)cc2)CC1	6	5.2µM*	16%	7	?	6%
COc1ccc(Cn2nnnc2CN(Cc2cc3ccc(C)cc3[nH]c2=O)C2CCCC2)cc1	20	4%[5.75 µM]	-36%	-3	9.3µM*	2%
O=C(Oc1ccc2cc(Br)ccc2c1)N1CCCCCC1	58*	8%	7%	48*	253%	-31%
CC(NC(=O)COC(=O)c1ccc(OCC2CCCO2)cc1)c1ccccc1Cl (stereo not drawn)	nt	-109%	nt	nt	?	-4%
Cc1c(C(=O)NCc2ccc(S(N)(=O)=O)cc2)oc2ccc(Cl)cc12	15	0%	6%	-1	26%	-1%
COc1cc(/C=C2\C(=N)N3N=C(S(C)(=O)=O)SC3=NC2=O)cc(OC)c1OCCOc1cccc(C)c1	-5	-1%	0%	-3	3%[0.00184 µM]	-1%
O=C(/C=C/c1c(F)cccc1Cl)Nc1ncccn1	61*	?	-21%	57*	204%	-36%
Cc1ccc(CN2CCC(C(=O)Nc3cccc(-c4cccc(F)c4)c3)CC2)o1	-7	4.7µM*	-5%	-2	28%	-4%
COc1cc(C(Nc2ccc(S(=O)(=O)N3CCC(C)CC3)cc2)C(=O)NCC2CCCO2)cc(OC)c1OC (stereo not drawn)	-10	?	3%	-4	13µM*	-1%
CC(=O)NC(c1cccs1)c1cc([N+](=O)[O-])c2cccnc2c1O (stereo not drawn)	-7	?	-18%	-2	?	?
COc1cc(/C=N/NC(=O)c2ccncc2)ccc1OCCN1CCCCC1	+	27%	0%	35*	16%	-11%
Cc1cc(NC(=O)CCCC(=O)Nc2ccc(F)cc2)no1	-6	8.3µM*	-2%	1	11%	-7%
Cc1cc2c(s1)c1cnn(Cc3cccc(F)c3F)c(=O)c1n2C	19	nt	nt	9	nt	nt
Cc1ccc(-c2nc3ccccc3c(C(=O)NCc3cccs3)c2C)cc1	-7	?	-65%	3	nt	-25%
CN1C(=CC=C2C=C(I)C(=O)C(I)=C2)C(C)(C)c2ccccc21	12	2.1µM*	-2%	-3	3.3µM*	-2%
Cc1ccc(Cl)c(OC(=O)c2nn(C(C)C)c(=O)c3ccccc23)c1	6	?	-7%	-2	4%	-4%
CCCOC(=O)CSc1nc(N)c(C#N)c(CC)c1C#N	-5	?	2%	-1	?	-5%
CCCC(=O)Nc1nc(-c2ccc3c(c2)CCN3S(C)(=O)=O)cs1	14	-59%	27%	10	-19%	-10%
CC1=CC(=O)CC(C)(C)[C@]1(O)/C=C\C(C)=C\C(=O)O	nt	nt	-3%	nt	nt	nt
CCCn1c(=O)c2sccc2n2c(CCCC(=O)NCc3ccco3)nnc12	-4	15µM*	-4%	-2	?	?
CC(C)(C)NC(=S)Nc1ccc(Nc2ccccc2)cc1	46*	nt	-14%	19*	?	-26%
SMILES	Shiga toxin inh	Pf growth 96h	NS1 function inh	Cycloheximide cs	Pf growth 48h	SARS PLpro yeast
O=C(C1CC(=O)N(c2ccc(Cl)cc2)C1)N1CCC(c2nc3ccccc3[nH]2)CC1 (stereo not drawn)	nt	?	nt	nt	10µM*	0%
CC1CC(C)CN(C(=O)COC(=O)COc2ccc(C#N)cc2)C1 (stereo not drawn)	nt	nt	nt	nt	nt	1%
COc1cc(/C=C2\C(=N)N3N=C(N4CCOCC4)SC3=NC2=O)ccc1OC(=O)c1ccccc1	5	?	-12%	4	-3%	-6%
O=C(/C=C/c1ccccc1[N+](=O)[O-])NC1CCCC1	70*	-3%	-2%	19*	38%[5.75 µM]	0%
COc1cccc(OC)c1NC(=O)C1CCCN1C(=O)Nc1ccccc1Cl (stereo not drawn)	15	12%	7%	-3	4%	1%
CC1CCC/C(=N\Nc2ccc(Cl)c(C(=O)O)c2)C1 (stereo not drawn)	60*	228%	11%	165*	157%	-18%
Cc1cc(NC(=O)/C=C/c2ccc(Cl)cc2)no1	73*	45%	-1%	23*	?	-15%
O=C1c2cnccc2CN1Cc1ccccc1	2	3.3µM*	1%	8	41%	-4%
O=C1CCN(CCc2ccccc2)CCN1[C@H](CSc1ccc(Br)cc1)c1ccccc1	-3	-2%	1%	-2	-1%	3%
CCOc1ccc(S(=O)(=O)N(C)CC(=O)NC2CC2)cc1	17	15%	5%	1	?	-7%
Cc1cc(NC(=O)CCC(=O)N(CC(=O)NCC2CCCO2)c2cccc(F)c2)no1 (stereo not drawn)	-20	-6%	5%	-4	-1%	1%
C=C(C)C(=O)OCC(O)COc1ccc(C(C)(C)c2ccc(OCC(O)COC(=O)C(=C)C)cc2)cc1 (stereo not drawn)	nt	?	nt	nt	?	-3%
CCNc1nc(NC(C)C)nc(Oc2ccc(=O)n(C)n2)n1	-8	26%	5%	1	-2%	0%
Cc1ccc(-c2nc(N3CCN(C)CC3)c3ccccc3n2)cc1	11	31%	1%	12*	?	-6%
COC(=O)c1c(-c2ccccc2)csc1NC(=O)c1ccco1	153*	-6%	0%	71*	67%	10%
C/C(=N/Nc1ccccc1[N+](=O)[O-])c1ccc([N+](=O)[O-])cc1	-7	?	-1%	-8	24%	-1%
S=C(Nc1ccccc1)Nc1ccccc1-n1cccc1	28	?	-1%	22*	?	0%
C/C(=N\NC(=O)c1nn(C)cc1Br)c1cccc(NC(=O)C(C)(C)C)c1	98*	?	4%	32*	?	5%
Cc1ccc(C(C)NC(=S)NC2CCCCC2)cc1C (stereo not drawn)	8	10µM*	-83%	-3	10µM*	-5%
CC1=Nc2ccccc2/C1=C/c1c(O)n(C)c(=O)[nH]c1=O	nt	2%	0%	-1	-11%	2%
CCOC(=O)/C=C/C(=O)OCC(=O)Nc1cccc(Cl)c1Cl	2	57%	nt	9	105%	-2%
COc1cccc(C2CCCN2Cc2nc(-c3cnccn3)no2)c1 (stereo not drawn)	-10	14%	-2%	-4	13µM*	0%
